From PubChem BioAssay (NCATS)
A number with no mark means an inactive call. Calls follow the shape of the dose curve; as a rule, active = well fitted activation curve with a large enough effect; inconclusive = small, poorly fitted or top-dose-only effect; inactive = flat fitted curve, though single readings scatter.

assay: Cellular Toxicity (caspase-3) SK-N-SH (AID 661); details: SK-N-SH caspase-3 activation, qHTS, DMSO as zero, staurosporine as full; series mostly up to 91.7 µM; caspase-3 activation: at the top concentration;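 also: 0% = DMSO basal and 100% = 10 µM staurosporine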
Text: NIH Chemical Genomics Center [NCGC]
NIH Molecular Libraries Screening Centers Network [MLSCN]
National Institutes of Environmental Health Sciences [NIEHS]
National Toxicology Program [NTP]
We have developed a 1536-well cell-based assay for quantitative high throughput screening (qHTS) against a number of cell lines to determine in vitro caspase 3/7 activity of small molecules. This particular assay uses the SK-N-SH cell line which is derived from human neuroblastoma.
NCGC Assay Protocol Summary:
The Caspase-Glo 3/7 assay (Promega) is a homogeneous method to measure caspase-3 and caspase-7 activities in cultured cells. The quantitation of caspase 3/7 activity is based on the cleavage of a peptide-aminoluciferin substrate. After caspase cleaves the substrate the free aminoluciferin is liberated and serves as the substrate of luciferase, which generates the light. The luminescent signal is proportional to amount of caspase 3/7 activity present.
Using the Caspase-Glo 3/7 assay, the amount of caspase 3/7 activity was measured in the SK-N-SH cell line with complete culture medium following compound treatment for 16 hours. The assay was performed in opaque white 1536-well plates. In the screen, tamoxifen and staurosporine were used as positive controls. Library compounds were measured for their ability to cause the activation of caspase 3/7 in the cell line, as reflected by an increase in luminescence signal, in a concentration-dependent manner. Data were normalized to the controls for basal activity (DMSO only) and 100% stimulation (10 uM staurosporine). AC50 values were determined from concentration-response data modeled with the standard Hill equation.
qHTS protocol for caspase 3/7 assay in SK-N-SH cells
[Step] [Parameter] [Value] [Description]
1. Reagent; 5 uL; 1500 SK-N-SH cells/well
2. Time; 5 hr; 37 °C incubation
4. Controls; 23 nL; Tamoxifen 0.23 uM to 100 uM & staurosporine 1.4 pM to 100 uM
5. Time; 16 hr; 37 °C incubation
6. Reagent; 5 uL; Caspase-Glo 3/7 reagent
7. Time; 1 hr; Room Temperature
8. Detection; Luminescence; Viewlux plate reader
Keywords: caspase 3/7, apoptosis, SK-N-SH cell line, luminescence, NTPHTS, NTPHTS_NCGC, NIEHS, EPA, DSSTox, MLSMR, MLSCN, NIH Roadmap, qHTS, NCGC

Going from `CCCCC(CC)C(=O)O` (stereo not given) to `CCCC(C)CO` (stereo not given), the “caspase-3 activation” value rises from -0.404% to 2.4%.

Going from `CCCCCCCCCCCCOCC1CO1` (stereo not given) to `C=C(C)C(=O)OCCCCCCCCCC`, the “caspase-3 activation” value falls from 0.899% to 0.164%.

Compared with `O=C(O)CCSSCCC(=O)O`, `NC(=O)CCCCC(N)=O` is higher in “caspase-3 activation” value: -0.243% for the first, 0.673% for the second.

First: CCCCCNCCCCC
Second: C=CCCCCCC
The “caspase-3 activation” value of the first is lower: -0.152% for the first, 0.252% for the second.

First: C=C(C)C(N)=O
Second: CCC(C)=O
The “caspase-3 activation” value of the first is higher: 0.993% for the first, 0.0126% for the second.

Going from `O=C(O)c1cc(Cl)cc(Cl)c1` to `O=C(O)c1ccc(Cl)cc1Cl`, the “caspase-3 activation” value falls from 1.61% to 1.16%.

Going from `CC(=O)OC(C)C` to `C=CC(=O)NC(C)C`, the “caspase-3 activation” value rises from -0.767% to -0.421%.

Going from `COc1ccc(N)c(C)c1` to `Nc1ccc(Cl)cc1[N+](=O)[O-]`, the “caspase-3 activation” value falls from -0.861% to -1.09%.

Compared with `CC(C)=C1CCC(C)CC1=O` (stereo not given), `C/C=C1\CC2C=CC1C2` (stereo not given) is higher in “caspase-3 activation” value: 0.081% for the first, 2.2% for the second.

First: CC(O)CC(C)O (stereo not given)
Second: CC(O)COC(C)(C)C (stereo not given)
The “caspase-3 activation” value of the first is lower: 0.235% for the first, 0.748% for the second.

First: CSCCC=O
Second: CCCC=O
The “caspase-3 activation” value of the first is lower: -1.14% for the first, 0.0616% for the second.

First: CCC=O
Second: O=Cc1ccc(CO)o1
The “caspase-3 activation” value of the first is higher: 0.134% for the first, -2.31% for the second.

First: Cc1cc(C2(c3cc(C)c(O)cc3C)OS(=O)(=O)c3ccccc32)c(C)cc1O
Second: Cc1cccc(C)c1[N+](=O)[O-]
The “caspase-3 activation” value of the first is higher: 1.21% for the first, -1.23% for the second.

Compared with `O=Cc1ccc(C(=O)O)cc1`, `O=Cc1cccc(Br)c1` is lower in “caspase-3 activation” value: 0.95% for the first, -0.433% for the second.

First: O=C(O)c1cccc(Cl)c1Cl
Second: NC(=O)c1ccccc1[N+](=O)[O-]
The “caspase-3 activation” value of the first is lower: 0.641% for the first, 1.04% for the second.

First: CC(=O)OCc1ccco1
Second: NC(=O)c1cccc([N+](=O)[O-])c1
The “caspase-3 activation” value of the first is lower: -1.28% for the first, 0.658% for the second.

First: Cc1nc2ccc(Cl)cc2[nH]1
Second: Nc1cc(Cl)c([N+](=O)[O-])cc1O
The “caspase-3 activation” value of the first is lower: 0.273% for the first, 0.345% for the second.

Compared with `COc1ccccc1[N+](=O)[O-]`, `CC(C)c1ccccc1` is lower in “caspase-3 activation” value: 1.99% for the first, -1.5% for the second.

First: Cc1ccc(N(C)C)cc1
Second: CC(C)N(C)C
The “caspase-3 activation” value of the first is lower: -1.57% for the first, -0.245% for the second.

Compared with `Nc1cccc2c(=O)[nH][nH]c(=O)c12`, `CC(CCl)OC(C)CCl` (stereo not given) is higher in “caspase-3 activation” value: -0.836% for the first, 0.418% for the second.
